Screens as filed in PubChem BioAssay.
Only some compounds are listed: those with a hit (about 1.3% of all), similar ones and a draw of the others.
EBV gp42 inh: EBV gp42 inhibition; Q1HVG2; Fluorescence polarization binding assay, mP read-out; inhibition, % (tested at 21.74 µM); 0.42% of 220,000 active; AID 1085; in the data active = inhibition above about 50%
BCLXL inh: inhibitors of human Bcl-xL; GST-Bcl-xL / FITC-Bim BH3 peptide fluorescence polarization; inhibition, % at 10.9 µM; 0.7% of 320,000 active; AID 2129;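 active = inhibition above the mean of all tested compounds plus 3 SD, cutoff set per campaign, cut at about 30% in these data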;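 note: inhibitors lower millipolarization by displacing the labeled peptide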
Target sequence (Q07817 whole entry, looked up): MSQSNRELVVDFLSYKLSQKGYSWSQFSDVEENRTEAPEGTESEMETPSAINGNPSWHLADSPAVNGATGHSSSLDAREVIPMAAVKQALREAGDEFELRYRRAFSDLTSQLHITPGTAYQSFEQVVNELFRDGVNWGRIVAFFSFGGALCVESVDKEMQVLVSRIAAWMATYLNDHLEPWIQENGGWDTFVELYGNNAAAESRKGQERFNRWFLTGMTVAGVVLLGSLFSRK
GLD-1 RNA inh: GLD-1-TGE RNA interaction inhibition (C. elegans) | Q17339 | AID 2280 | inhibition, % at 5.96 µM | 0.44% of 320,000 active | purified GLD-1 + fluorescein TGE RNA, fluorescence polarization;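 active = percent inhibition above a per-plate cutoff, the plate mean of test compounds plus 3 SD, cut at about 30% in these data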
MCL1-BIM inh: disrupts human MCL1 binding to BIM-BH3 peptide. Q07820. GST-MCL1 / FITC-Bim-BH3 fluorescence polarization. inhibition, % at 10.9 µM. 0.68% of 320,000 active. AID 2057;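 active = inhibition above the mean inhibition of all tested compounds plus 3 SD, set per campaign, cut at about 40% in these data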;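 note: higher means more loss of mP so more displacement of Bim peptide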
Target sequence (Q07820 whole entry, looked up): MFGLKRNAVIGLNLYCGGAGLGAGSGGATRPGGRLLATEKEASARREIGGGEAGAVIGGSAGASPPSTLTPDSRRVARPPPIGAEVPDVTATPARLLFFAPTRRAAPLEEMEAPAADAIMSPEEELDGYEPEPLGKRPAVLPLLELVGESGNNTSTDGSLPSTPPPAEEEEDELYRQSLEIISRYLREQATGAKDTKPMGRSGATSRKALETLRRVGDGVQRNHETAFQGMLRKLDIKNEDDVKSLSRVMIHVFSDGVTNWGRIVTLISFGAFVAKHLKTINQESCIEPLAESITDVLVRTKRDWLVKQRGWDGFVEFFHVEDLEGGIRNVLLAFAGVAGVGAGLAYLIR
MEX-5 binding: C. elegans MEX-5 TCR-2 RNA binding activity; MEX-5/FITC-TCR2 RNA binding, fluorescence polarization; hits give low values; activity score (negative = inhibition of binding), % at 10 µM; 0.38% of 300,000 active;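 active = inhibition past about -25% in most replicates, and total fluorescence under double the plate's negative control median, limit read from the data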
A number is an active result; - = inactive; . = no result shown.

SMILES	EBV gp42 inh	BCLXL inh	GLD-1 RNA inh	MCL1-BIM inh	MEX-5 binding
CC1OC(Oc2c(-c3cc(O)c(O)c(O)c3)oc3cc(O)cc(O)c3c2=O)C(O)C(O)C1O (stereo unspecified)	-	.	.	.	-48.0
CCCCNC(=O)CCn1nc(-c2ccc(C)cc2)c2ccccc2c1=O	.	-	-	-	-
Cc1nc(N2CCN(Cc3ccccc3)CC2)c(C#N)c2c1COC(C)(C)C2	-	-	-	-	-33.5
N#Cc1ccc2ccn(CC(=O)NC3CCCCCC3)c2c1	-	-	-	-	-
C/C(=N\NC(=O)Cn1nc(C)c([N+](=O)[O-])c1C)c1ccc(Cl)s1	-	-	-	-	-
CCN1CCN(c2nc3c(C)cccn3c(=O)c2/C=C(\C#N)S(=O)(=O)c2ccc(C)cc2)CC1	-	51.5	-	48.0	-
CC(=O)N1CCN(C(=S)NC(=O)c2ccc(S(=O)(=O)N3CCOCC3)cc2)CC1	-	-	-	-	-
CCN(CC)c1ccc(/C=C(\C#N)C(=O)NCc2ccco2)cc1	-	-	-	-	.
Oc1c(C=Nc2ccccc2Cl)[nH]c2ccccc12	-	39.0	-	-	-29.0
Cc1ccc(O)c(-c2cc(C(=O)Nc3ccc(S(=O)(=O)Nc4nccc(C)n4)cc3)[nH]n2)c1	-	-	-	-	-29
COc1ccc(NC(=O)c2cc(S(=O)(=O)N3CCCC3)ccc2C)cn1	.	35	-	42	.
COc1ccc(NC(=O)NS(=O)(=O)c2ccc(C)cc2)cn1	.	.	.	.	-50
CC1=NN(C(N)=S)C(=O)C1N=Nc1cccc(C)c1 (stereo unspecified)	-	-	-	-	-
CC(C)C(c1nnnn1Cc1ccco1)N1CCN(C2CCCC2)CC1 (stereo unspecified)	-	-	-	-	-
CCCn1c(CCNC(=O)c2ccco2)nc2ccccc21	.	-	-	-	-
CCCCCn1c(N)c(-c2nc3ccccc3o2)c2c([N+](=O)[O-])nn(CC)c(=O)c21	55	-	-	-	-
CC(C)(C)c1ccc(OCC(=O)Nc2ccc3c4c(cccc24)C(=O)NC3=O)cc1	57	.	.	.	-
CC(=O)Nc1cccc(C(=O)OC(C)C(=O)NC(=O)NC2CCCCC2)c1 (stereo unspecified)	.	-	-	-	-
COc1cc2c(cc1OC)C(c1ccc(-c3cc(Cl)ccc3Cl)o1)=NCC2	-	-	-	-	-
O=C(O)c1ccc2c(c1)NC(=O)C(N1CCCC1)S2 (stereo unspecified)	-	31.8	-	40.6	-
CCOC(=O)C1CCCN(C(=O)Cn2ncc3c([nH]c4ccccc43)c2=O)C1 (stereo unspecified)	.	-	-	-	-
CC(=O)Nc1ccc(NC(=O)C2CCCN(S(=O)(=O)c3ccc(-n4cnnn4)cc3)C2)cc1 (stereo unspecified)	.	-	-	-	-
CCN1C=C(Cc2ccccc2C)C2=C(C1)C(c1ccccc1C)C(C#N)=C(N)O2 (stereo unspecified)	-	-	-	-	-
Cc1ccc(OC(C)C(=O)N/N=C/c2ccccn2)cc1 (stereo unspecified)	-	-	-	-	-
C#CCn1c(=O)cc(C)c2ccccc21	-	-	-	-	-
SMILES	EBV gp42 inh	BCLXL inh	GLD-1 RNA inh	MCL1-BIM inh	MEX-5 binding
O=C(COc1ccccc1)NCCc1cn2ccsc2n1	-	-	-	-	-
CCCCOc1ccc(Nc2cc(Cl)ccc2C(=O)O)cn1	-	36.9	-	-	-
CCn1c(COc2ccccc2C)nnc1SCC(=O)N1CCC(C)CC1	76	-	-	-	-
CC(NC(=O)Nc1ccc([N+](=O)[O-])cc1)C(c1cccs1)N1CCCC1 (stereo unspecified)	-	52.5	-	-	-
COc1ccccc1/C=C1\SC(=S)N(CCC(=O)NC2=NCCS2)C1=O	-	-	-	-	-63
CCn1c2ccccc2c2cc(N)ccc21	-	-	-	-	-
CC(=O)[C@@H]1[C@@H]2C(=O)N(c3ccc(F)c(Cl)c3)C(=O)[C@@H]2C2c3ccccc3C=CN21 (stereo partly specified)	-	36.0	-	-	-
CCOC(=O)N1CCN(S(=O)(=O)N2CCCC(C(=O)NCCCN3CCCCC3CC)C2)CC1 (stereo unspecified)	.	-	-	-	-
COc1ccc(C(=O)Nc2ccc(S(=O)(=O)Nc3nccc(C)n3)cc2)cc1	.	-	-	-	-
CC1(C)CC(=O)C2=C(C1)OC(N)=C([N+](=O)[O-])C2c1ccc(C#N)s1 (stereo unspecified)	-	-	-	-	-
CN(C)c1ccc(/C=C(\C#N)C(=O)NCc2ccco2)cc1	-	-	-	-	-41.6
O=C(c1ccccc1)[C@@H]1[C@@H](C(=O)c2ccc(F)cc2)[C@@]2(C(=O)Nc3ccccc32)[C@H]2c3ccccc3C=CN12	-	33	-	-	-
CNc1ccccc1	.	-	-	-	.
Cc1ccc(NS(=O)(=O)c2ccc3c(c2)NC(=O)CCS3)cc1C	.	-	-	-	-
COc1ccc(C2=CC3=CC(=O)C(C)(O)C(=O)C3=CO2)cc1 (stereo unspecified)	.	-	-	-	-38.2
NC(=Nc1ccc(N)cc1)C(N)=Nc1ccc(N)cc1	-	-	-	-	-30
Cc1cccc(NC(=O)c2ccc([N+](=O)[O-])cc2Cl)n1	-	-	-	-	-
Cc1cc(F)ccc1NC(=O)C1CSC2(C)CCC(=O)N12 (stereo unspecified)	.	-	-	-	-
Cc1ccc(CNC(=O)CN(C(=O)N2CCN(C)CC2)S(=O)(=O)c2ccc(C)cc2)cc1	.	-	-	-	-
CCOc1cc(/C=C/c2cccc[n+]2C)ccc1OCC(=O)Nc1ccc(C)cc1	.	-	-	-	-43
CC1C(=O)N(c2ccc(S(=O)(=O)N(C)C)cc2)C1(/C=C/c1ccccc1)C(=O)NC1CCCC1 (stereo unspecified)	-	-	-	-	-
CCCCCCc1c(O)c2ccccc2[nH]c1=O	-	-	-	-	-
Cc1cc(NC(=O)CSc2nccn2-c2cccc(Cl)c2)no1	.	-	-	-	-
CCN(CC)c1ccc2c(c1)oc(=O)c1c(Cl)cc(=O)oc12	53.8	-	-	-	-
